Assay outcomes from PubChem BioAssay.
A selection: hits, their analogues and other compounds. The true share with any hit is near 1.8%.
UHRF1 MBD2 ctr = UHRF1 methylated DNA binding inhibitors, primary screen, counter-screen for MBD2 inhibitor project, biochemical, TR-FRET, human UHRF1, single concentration; UHRF1 binding to methylated oligo; inhibition, % at 4.4 µM; hit rate 0.75% among 370,000; E3 ubiquitin-protein ligase UHRF1 (Homo sapiens), Q96T88; AID 687016, 2013; in the data active = inhibition above about 21%;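 note: UHRF1 SRA domain binding a hemimethylated CpG hairpin DNA probe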
UBC13 polyUb = UBC13 polyubiquitin chain formation inhibitors, primary screen, biochemical, TR-FRET, uHTS | Ubiquitin-conjugating enzyme E2 N (Homo sapiens), P61088 | inhibition, % at 20 µM | hit rate 0.47% among 330,000 | AID 485273, 2010; in the data active = inhibition above about 45%, passing the limit was not always enough
Target sequence (P61088 whole entry, looked up): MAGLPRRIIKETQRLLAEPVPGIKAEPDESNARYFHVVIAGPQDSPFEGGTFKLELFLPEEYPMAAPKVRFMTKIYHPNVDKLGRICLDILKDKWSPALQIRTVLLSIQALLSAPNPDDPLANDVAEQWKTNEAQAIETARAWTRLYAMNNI
Neddylation inh = inhibitors of cullin neddylation, primary screen, biochemical, TR-FRET, uHTS, NAE and Ubc12; NEDD8-conjugating enzyme Ubc12 (Homo sapiens) + NEDD8-activating enzyme E1 regulatory …; calls only at 25 µM; hit rate 0.58% among 360,000; in the data active = inhibition above about 36%
MBD2 inh = inhibitors of MBD2 binding to methylated DNA, primary screen, biochemical, TR-FRET, DNA-binding domain, human; AID 686964, 2013; MBD2 binding to methylated oligonucleotide; inhibition, % at 4.4 µM; hit rate 0.31% among 370,000; in the data active = inhibition above about 13%
Casp3 counter = CASP3 inhibitor validation, counterassay for project on UBE2N polyubiquitination blockers, biochemical, one dose; hit rate 4% among 1,400; Recombinant caspase-3, Caspase-Glo 3/7 luminescence, 60 min; inhibition, % at 20 µM; shares compounds with UBC13 polyUb;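 active = mean inhibition across replicates above about 26%, limit read from the data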
Target sequence (P42574 whole entry, looked up): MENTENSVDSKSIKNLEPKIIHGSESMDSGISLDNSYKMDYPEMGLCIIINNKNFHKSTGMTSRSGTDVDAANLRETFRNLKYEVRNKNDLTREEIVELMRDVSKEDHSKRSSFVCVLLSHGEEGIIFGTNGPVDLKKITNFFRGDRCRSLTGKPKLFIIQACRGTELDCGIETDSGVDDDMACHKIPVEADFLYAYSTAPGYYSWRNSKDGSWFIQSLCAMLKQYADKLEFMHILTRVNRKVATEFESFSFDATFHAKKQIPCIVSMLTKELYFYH
UBC13 confirm = UBC13 polyubiquitination inhibitors, single-point retest, confirmation, biochemical, TR-FRET, single concentration; shares compounds with UBC13 polyUb; inhibition, % at 10 µM; hit rate 68% among 1,400; in the data active = inhibition above about 45%
Hits are given with their value; n = inactive; x = no result given.

SMILES	UHRF1 MBD2 ctr	UBC13 polyUb	Neddylation inh	MBD2 inh	Casp3 counter	UBC13 confirm
CC(C)(C)c1ccc(C(=O)NCCCN2CCN(CCCNC(=O)c3ccc(C(C)(C)C)cc3)CC2)cc1	n	66	n	n	n	74
CC(C)C(NC(=O)c1ccccc1NC(=O)c1ccco1)C(=O)NNC(=O)c1ccncc1 (centres undefined)	n	n	n	n	x	x
COc1cccc(NC(=S)N(CCc2c(C)[nH]c3ccc(C)cc23)Cc2cccs2)c1	n	n	n	n	x	x
COc1cc2sc(-c3ccc(S(C)(=O)=O)cc3)c(C(=O)NCc3ccc(C)o3)c2cc1OC	n	46.4	x	n	n	n
COc1ccc(C2c3ccc4ccccc4c3Oc3ncn(CCCN(C)C)c(=N)c32)cc1 (centres undefined)	n	61	n	n	n	48
C#CCOCCOCCOCCNc1nc(N2CCN(C(=O)[C@H](Cc3ccc(O)cc3)n3cc([C@@H](N)CC(C)C)nn3)CC2)nc(N2CCN(C(=O)[C@H](Cc3cc4ccccc4[nH]3)n3cc([C@@H](N)CC(C)C)nn3)CC2)n1	n	80.2	x	n	n	62.2
Cn1c(=O)cc(OCCCC(=O)NCCN2CCN(c3ccccc3F)CC2)c2ccccc21	n	57	n	n	n	n
O=S(=O)(Cc1ccccc1)NC1c2ccccc2Oc2ccccc21	n	x	n	n	x	x
COc1cccc(N2CCN(C(=O)c3ccc(CS(=O)c4ccccc4C)o3)CC2)c1 (centres undefined)	n	n	n	n	x	x
CCOc1ccc(-c2cc(CCCC(=O)NCc3ccco3)no2)cc1	n	n	n	n	x	x
CN(C)c1ccc(/C=C2\c3ccccc3C(=O)N2c2ccccc2)cn1	n	x	n	n	x	x
CCCCCC1(C(=O)OCC)CC(CSC(=N)N)OC1=O (centres undefined)	n	n	n	n	x	x
Cn1nc(CC(=O)NC2CCCCCCCCCCC2)c2ccccc2c1=O	n	n	n	n	x	x
O=C(O)c1ccc(NC(=O)C2C3CCC(O3)C2C(=O)O)cc1 (centres undefined)	n	n	n	n	x	x
CN(Cc1ccccc1)C(=O)Cn1c(=O)oc2cc(S(=O)(=O)N3CCCC3)ccc21	n	n	n	n	x	x
O=C(COC(=O)CNC(=O)c1ccc([N+](=O)[O-])o1)Nc1ncc(C(F)(F)F)cc1Cl	n	n	n	n	x	x
CCN1C(=O)c2cccc3c(S(=O)(=O)Nc4ccccn4)ccc1c23	n	n	n	n	x	x
CCCCCn1c(=O)[nH]c2cc(C(=O)N3CCN(c4ccc(C(C)=O)cc4)CC3)ccc2c1=O	n	n	n	n	x	x
CN(C)C(CNC(=O)c1coc2ccccc2c1=O)c1ccccc1 (centres undefined)	n	56	n	n	n	59
O=C(NC(=S)Nc1ccc(N2CCN(C(=O)c3ccccc3)CC2)cc1)c1cccs1	n	48	n	n	n	56
CCOC(=O)Cc1nnc(Nc2ccc(C)cc2)c2ccccc12	n	n	n	n	x	x
COc1cccc(CNc2nc(-c3cccnc3)nc3ccccc23)c1	n	53	n	n	n	n
C#CCOCCOCCOCCNc1nc(N2CCN(C(=O)C([C@@H](C)CC)n3cc(C(N)CC(C)C)nn3)CC2)nc(N2CCN(C(=O)[C@H](CCC(=O)O)n3cc(C(N)Cc4ccc(O)cc4)nn3)CC2)n1 (some centres undefined)	x	n	n	x	x	x
